Several values for one entry are separate records, joined by “and”; a condition that tells them apart may be missing. Equal entries are not always repeated. Records with an inconclusive call do not appear. Activity calls are given as the source filed them. Unless noted, calls follow the shape of the dose curve; as a rule, active = well fitted curve in the direction sought with a large enough effect; inconclusive = small, poorly fitted or top-dose-only effect, or another doubt; inactive = no such curve, though single readings can be large; an effect the other way counts as inactive or inconclusive.
How the values were obtained:
[1] = qHTS to identify inhibitors of the type 1 interferon - major histocompatibility complex class I in skeletal muscle: primary screen against the NCATS Mechanism Interrogation Plate v5.0 (MIPE) Libary (AID 1347411); also: nearly all actives have a fitted effect of over 65% in size; also: potency is read from the fitted curve at half-maximal effect;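 as to activity change, negative = inhibition: plate controls were vehicle for no effect and reference inhibitor for full effect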
How it was run: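 Immortalized human C25cl48 myoblasts with HiBit knocked into endogenous HLA-B*08:01 were stimulated with 4.0 ng/ml IFN-beta and exposed to compounds (11-point 1:3 titration, top 46 uM final) for 24 hrs at 37 C; HiBiT lytic luminescence measured.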

[2] = Primary qHTS for inhibitors of nuclear receptor binding SET domain protein 2 (NSD2) in an isogenic RCH-ACV NSD2 p.E1099K mutant (9B) (AID 1645876); also: nearly all actives have a fitted effect of over 70% in size; also: potency is read from the fitted curve at half-maximal effect
[3] = Primary qHTS for inhibitors of nuclear receptor binding SET domain protein 2 (NSD2) in an RCH-ACV wild type WT cells (2C) (AID 1645877); also: nearly all actives have a fitted effect of over 70% in size; also: potency is read from the fitted curve at half-maximal effect
[4] = molecular target: Glutathione peroxidase 1 (Homo sapiens) (UniProt P07203); experiment: Primary qHTS Assay for Inhibitors of Recombinant Selenoprotein Glutathione Peroxidase 1 (GPX1) (AID 1845191); also: nearly all actives have a fitted effect of over 65% in size
How it was run: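 10 nM GPX1 + cpd, 30 min RT; start w/ 1 mM GSH, 0.5 mM cumene hydroperoxide, 0.5 mM NADPH, 100 nM GR, 0.01% BSA; buffer 50 mM Tris-HCl pH 7.5, 2 mM EDTA, 150 mM NaCl; Fl 340/450, 0 & 15 min.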

[5] = qHTS drug screen for cell cycle checkpoint inhibitors in PARPi-resistant BRCA-mutant ovarian cancer cell lines. (AID 1963452; calls by dose curve; also: potency is read from the fitted curve at half-maximal effect); settings: PEO1/OlaR viability, CellTiter-Glo luminescence, 96 h; for Z-AUC: stronger effect = lower value
How it was run: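 PEO1, PEO4 and PEO1/OlaR ovarian cancer cells, 600 per well, exposed 96 h at 37C to a dilution series. Viability read by CellTiter-Glo luminescence, normalized to DMSO and empty wells; activity summarized as Z-AUC.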

[6] = molecular target: Phospholipid hydroperoxide glutathione peroxidase GPX4 (Homo sapiens) (UniProt P36969); experiment: Primary qHTS Assay for Inhibitors of Recombinant Selenoprotein Glutathione Peroxidase 4 (GPX4) (AID 1845192); settings: outcome: dose series up to 50 µM unless noted; also: nearly all actives have a fitted effect of over 65% in size; as to activity change, negative = inhibition: series mostly up to about 50 µM; % is scaled to controls: 0 for no effect and ±100 for the full control effect
How it was run: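 NADPH consumption, followed by fluorescence at 340/450 nm between 0 and 15 min, reports GPX4 activity via coupled glutathione reductase (100 nM). Enzyme 200 nM was pre-exposed to compound 30 min; 0.5 mM cumene hydroperoxide and 1 mM GSH served as substrates.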

[7] = molecular target: Tyrosine-protein kinase Yes (Homo sapiens) (UniProt P07947); experiment: qHTS for small molecule inhibitors of Yes1 kinase: Primary Screen (AID 686947);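 also: plate controls were DMSO with enzyme for no effect and no-enzyme DMSO wells for full effect; nearly all actives have a fitted effect of over 60% in size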
How it was run: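 ADP-Glo luminescence readout; final 4 nM Yes1, 0.1 mM ATP, 0.3 mg/mL poly(E4Y), Tris pH 7.5, MgCl2, DTT, Brij-35. 20 min compound preincubation, 60 min reaction at RT. Normalized to DMSO wells with and without enzyme.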

[8] = qHTS for small molecule inhibitors of Yes1 kinase: Counter Assay (AID 686950);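 also: no kinase present so only ADP-Glo detection of a fixed ADP amount is tested; luminescence from ADP-Glo reporting ADP in a fixed ATP and ADP mixture; series mostly up to about 77 µM; 0% = DMSO wells with ATP plus ADP and -100% = ATP-only wells without ADP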
How it was run: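 Luminescence read-out from ADP-Glo quantifies a fixed ADP amount (0.02 mM ADP with 0.08 mM ATP) after 60 min at room temperature; signal is normalized between DMSO wells with ATP/ADP and with 0.1 mM ATP alone.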

[9] = molecular target: Luciferin 4-monooxygenase (Photinus pyralis) (UniProt P08659); experiment: Biochemical firefly luciferase enzyme assay for NPC (AID 624030);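 also: purified P. pyralis luciferase at 10 nM with luciferin and ATP substrate; series mostly up to about 59 µM; 0% = DMSO and -100% = full luciferase inhibition by PTC124 control; nearly all actives have a fitted effect of over 70% in size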
How it was run: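 Direct inhibition of firefly luciferase enzyme (10 nM final, 50 mM Tris Acetate) assessed by luminescence within 5 minutes. Percent activity scaled between DMSO and PTC124 positive control, with concentration-effect curves classified by fit quality and response.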

[10] = measured here: PEO1 parental Z-AUC

Glutathione peroxidase 1 (Homo sapiens), sequence (P07203 whole entry, looked up): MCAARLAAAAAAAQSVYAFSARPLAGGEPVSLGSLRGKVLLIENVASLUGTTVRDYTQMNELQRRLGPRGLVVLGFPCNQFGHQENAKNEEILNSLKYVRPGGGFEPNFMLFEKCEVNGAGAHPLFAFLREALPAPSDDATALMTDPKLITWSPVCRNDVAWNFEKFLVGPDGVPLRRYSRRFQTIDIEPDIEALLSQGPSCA
Phospholipid hydroperoxide glutathione peroxidase GPX4 (Homo sapiens), sequence (P36969 whole entry, looked up): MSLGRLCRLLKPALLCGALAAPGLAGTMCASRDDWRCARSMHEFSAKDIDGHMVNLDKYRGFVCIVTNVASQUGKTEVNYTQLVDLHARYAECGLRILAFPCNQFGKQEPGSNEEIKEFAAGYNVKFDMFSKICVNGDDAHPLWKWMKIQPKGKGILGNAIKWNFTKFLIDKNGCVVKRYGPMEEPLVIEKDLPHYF
Tyrosine-protein kinase Yes (Homo sapiens), sequence (P07947 whole entry, looked up): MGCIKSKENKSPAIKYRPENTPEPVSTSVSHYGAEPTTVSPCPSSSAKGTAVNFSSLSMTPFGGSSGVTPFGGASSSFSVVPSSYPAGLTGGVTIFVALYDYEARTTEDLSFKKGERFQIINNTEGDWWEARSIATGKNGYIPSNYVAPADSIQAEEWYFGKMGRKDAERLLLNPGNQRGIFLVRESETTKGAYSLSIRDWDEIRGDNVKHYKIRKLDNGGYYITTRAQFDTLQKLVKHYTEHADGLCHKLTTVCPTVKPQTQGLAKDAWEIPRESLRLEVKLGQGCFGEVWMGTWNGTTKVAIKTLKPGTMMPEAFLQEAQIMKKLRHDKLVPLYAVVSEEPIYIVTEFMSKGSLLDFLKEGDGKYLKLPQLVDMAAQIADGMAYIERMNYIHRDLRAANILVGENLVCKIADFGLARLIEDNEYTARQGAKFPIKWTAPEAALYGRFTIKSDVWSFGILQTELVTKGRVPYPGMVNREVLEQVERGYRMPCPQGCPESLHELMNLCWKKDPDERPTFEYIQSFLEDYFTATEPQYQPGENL
Luciferin 4-monooxygenase (Photinus pyralis), sequence (P08659 whole entry, looked up): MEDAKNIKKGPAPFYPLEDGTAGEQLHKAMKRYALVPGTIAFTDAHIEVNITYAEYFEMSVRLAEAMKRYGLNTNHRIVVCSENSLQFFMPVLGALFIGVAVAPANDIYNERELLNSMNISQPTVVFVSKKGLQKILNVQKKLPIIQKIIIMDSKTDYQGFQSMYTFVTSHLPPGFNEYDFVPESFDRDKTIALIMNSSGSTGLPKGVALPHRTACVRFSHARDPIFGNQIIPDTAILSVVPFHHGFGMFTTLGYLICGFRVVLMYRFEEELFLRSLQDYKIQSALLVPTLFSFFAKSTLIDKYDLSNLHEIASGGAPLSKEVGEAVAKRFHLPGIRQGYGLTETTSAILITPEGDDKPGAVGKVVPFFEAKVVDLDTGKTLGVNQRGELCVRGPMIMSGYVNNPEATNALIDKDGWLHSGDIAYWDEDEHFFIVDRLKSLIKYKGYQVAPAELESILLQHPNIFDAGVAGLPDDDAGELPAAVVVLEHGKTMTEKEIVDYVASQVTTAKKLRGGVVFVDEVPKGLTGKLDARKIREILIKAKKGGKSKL

| SMILES | Potency [1] | Potency [2] | Potency [3] | Potency [4] | Z-AUC [5] | Z-AUC [5, 10] | Z-AUC ([5]; measured here: PEO4 Z-AUC) | activity change, negative = inhibition [1] | outcome [4] | outcome [6] | Potency [5] | Potency [7] | outcome [8] | Potency [6] | activity change, negative = inhibition [6] | Potency [9] |
| --- | --- | --- | --- | --- | --- | --- | --- | --- | --- | --- | --- | --- | --- | --- | --- | --- |
| CCN(CC)CCNc1ccc(C)c2sc3ccccc3c(=O)c12 | 26200 nM (active) | 5900 nM (active) | 5250 nM (active) | inactive | -1.21 (inactive) | -0.605 | -0.562 | – | – | – | – | – | – | – | – | – |
| CNCCn1c(=O)c2cc(OC)c(OC)cc2c2cnc3cc4c(cc3c21)OCO4 | – | 9.6 nM (active) | 6 nM (active) | – | – | -3.24 | -2.15 | -8.45% [at 8.44 µM] (inactive) | inactive [at 9.52 µM] | inactive [at 9.73 µM] | 7.1 nM (active) | – | – | – | – | – |
| COc1ccc(COc2ccc(Cc3cnc(N)nc3N)cc2OC)cc1 | inactive | inactive | inactive | inactive | 0.614 (inactive) | 0.516 | 0.82 | – | – | – | – | inactive | inactive | inactive | – | – |
| O=C1OC(COc2ccccc2[N+](=O)[O-])CC1Cc1ccccc1 (stereo not given) | inactive | inactive | inactive | inactive | -0.926 (inactive) | -0.0369 | -0.342 | – | – | – | – | – | – | inactive | – | – |
| COc1cc(OC)c(/C=C/S(=O)(=O)Cc2ccc(OC)c(OP(=O)(O)O)c2)c(OC)c1 | inactive | 37.2 nM (active) | 33.2 nM (active) | inactive | – | -2.04 | -2.09 | – | – | – | 49 nM (active) | – | – | inactive | – | – |
| O=C(O)C[C@H]1CCc2c1[nH]c1ccc(OCc3ccc(C4CCCC4)c(C(F)(F)F)c3)cc21 | inactive | inactive | inactive | inactive | 1.56 (inactive) | 0.981 | 0.948 | – | – | – | – | – | – | – | – | – |
| Cc1c(Cl)cccc1S(=O)(=O)Nc1nc(CCN2CCOCC2=O)cs1 | inactive | inactive | inactive | inactive | 0.943 (inactive) | 0.512 | 0.46 | – | – | – | – | – | – | inactive | – | – |
| CN1C(=O)N[C@H](Cc2c[nH]c3c(Cl)cccc23)C1=O | inactive | inactive | inactive | inactive | 0.358 (inactive) | 0.688 | 0.653 | – | – | – | – | – | – | inactive | – | – |
| COc1ccc2[nH]c3c(c2c1)CCN[C@]31CS[C@@H]2c3c(OC(C)=O)c(C)c4c(c3[C@H](COC1=O)N1[C@@H]2[C@H]2c3c(cc(C)c(OC)c3O)C[C@@H]([C@@H]1O)N2C)OCO4 | 53.5 nM (active) | 1.7 nM (active) | 1.7 nM (active) | – | – | -2.79 | -2.86 | – | inactive [at 9.52 µM] | – | 31.7 nM (active) | – | – | – | -15.3% [at 9.73 µM] (inactive) | – |
| CC1=NN(c2ccc(C(=O)O)cc2)C(=O)/C1=C/c1ccc(-c2cc(C)c(C)cc2[N+](=O)[O-])o1 | inactive | inactive | inactive | inactive | 0.0308 (inactive) | 0.127 | -0.0936 | – | – | – | – | – | – | inactive | – | – |
| CC(C)n1cc(-c2ccc3c(c2)N(C)CC3)c2c(NS(=O)(=O)c3ccn(C)n3)ccnc21 | inactive | inactive | inactive | inactive | 1.52 (inactive) | 0.948 | 0.671 | – | – | – | – | – | – | – | – | – |
| C[C@]12CC[C@H](O)CC1=CC[C@@H]1[C@@H]2CC[C@]2(C)C(c3cccnc3)=CC[C@@H]12 | inactive | inactive | inactive | inactive | 0.978 (inactive) | 0.324 | 0.672 | – | – | – | – | – | – | inactive | – | – |
| Nc1nc(-c2nn(Cc3ccccc3F)c3ncccc23)ncc1C1CC1 | inactive | 1180 nM (active) | 1180 nM (active) | inactive | 1.67 (inactive) | 0.865 | 1.09 | – | – | – | – | – | – | inactive | – | – |
| CC1(C)S[C@H]2[C@H](NC(=O)[C@@H](N)c3ccc(O)cc3)C(=O)N2[C@H]1C(=O)O | inactive | inactive | inactive | inactive | -0.122 (inactive) | 0.11 | 0.161 | – | – | – | – | – | – | inactive | – | – |
| Nc1nc(F)nc2c1ncn2[C@@H]1O[C@H](COP(=O)(O)O)[C@@H](O)[C@@H]1O | inactive | 1860 nM (active) | 1860 nM (active) | inactive | -1.15 (inactive) and -1.44 (inactive) | -1.36 and -1.18 | -0.49 and -0.861 | – | – | – | – | – | – | inactive | – | inactive |
